# Test results reported in PubChem BioAssay (Tox21).
# Inconclusive results are not listed. The source made the active and inactive calls. Calls follow the shape of the dose curve; as a rule, active = well fitted activation curve with a large enough effect in the signal ratio in the repeat runs (not every such curve was filed as active); inconclusive = weak or mixed curves, or effect the other way; inactive = no such curve, though single readings can be large or run the other way; the % refers to the signal ratio.
# Biological target: Glucocorticoid receptor (Homo sapiens) (UniProt P04150)
# Assay: qHTS assay to identify small molecule agonists of the glucocorticoid receptor (GR) signaling pathway (AID 720691)
# Conditions: GR-bla HeLa, beta-lactamase reporter ratio, 18 h; series mostly up to 62.4 µM; activation: at the top concentration
# Text: U.S. Tox21 Program National Center for Advancing Translational Sciences [NCATS] NIH Chemical Genomics Center [NCGC] U.S. Environmental Protection Agency [EPA] National Institutes of Environmental Health Sciences [NIEHS] National Toxicology Program [NTP] U.S. Food and Drug Administration [FDA] Tox21 Assay Overview: The Glucocorticoid receptor (GR) is one of the members of the nuclear receptor family of ligand-dependent transcription factors. GR plays a critical role in carbohydrate, protein and lipid metabolisms and programmed cell death. CellSensor GR-bla HeLa cell line (Invitrogen) contains a beta-lactamase reporter gene under the control of the glucocorticoid response element stably integrated into HeLa cells, a cervical cancer cell line that expresses glucocorticoid receptor. The activation of the reporter gene under culture conditions can be detected by fluorescence intensity. This cell line has been used to screen the Tox21 10K compound library and to identify the compounds that activate the GR signaling.
# Tox21 Assay Protocol Summary: The GR-bla HeLa cells were dispensed at 1500 cells/6 ul/well in 1536-well black wall/clear bottom plates using a Multidrop Combi (ThermoFisher Scientific, Waltham, MA) dispenser. After the assay plates were incubated at a 37 C/5% CO2 incubator for 4 hours, 23 nL of compounds dissolved in DMSO, positive controls or DMSO only was transferred to the assay plate by a pintool station (Kalypsys, San Diego, CA). The plates were incubated at 37 C for 18 hours. After 1 uL of LiveBLAzerTM B/G FRET substrate was added using a Flying Reagent Dispenser (Aurora Discovery, San Diego, CA), the plates were incubated at room temperature for 2 hours, and fluorescence intensity was measured by an Envision plate reader (PerkinElmer, Shelton, CT).
# % is scaled to controls: 0 for no effect and ±100 for the full control effect.
# Sequence of Glucocorticoid receptor (Homo sapiens) (P04150 whole entry, looked up): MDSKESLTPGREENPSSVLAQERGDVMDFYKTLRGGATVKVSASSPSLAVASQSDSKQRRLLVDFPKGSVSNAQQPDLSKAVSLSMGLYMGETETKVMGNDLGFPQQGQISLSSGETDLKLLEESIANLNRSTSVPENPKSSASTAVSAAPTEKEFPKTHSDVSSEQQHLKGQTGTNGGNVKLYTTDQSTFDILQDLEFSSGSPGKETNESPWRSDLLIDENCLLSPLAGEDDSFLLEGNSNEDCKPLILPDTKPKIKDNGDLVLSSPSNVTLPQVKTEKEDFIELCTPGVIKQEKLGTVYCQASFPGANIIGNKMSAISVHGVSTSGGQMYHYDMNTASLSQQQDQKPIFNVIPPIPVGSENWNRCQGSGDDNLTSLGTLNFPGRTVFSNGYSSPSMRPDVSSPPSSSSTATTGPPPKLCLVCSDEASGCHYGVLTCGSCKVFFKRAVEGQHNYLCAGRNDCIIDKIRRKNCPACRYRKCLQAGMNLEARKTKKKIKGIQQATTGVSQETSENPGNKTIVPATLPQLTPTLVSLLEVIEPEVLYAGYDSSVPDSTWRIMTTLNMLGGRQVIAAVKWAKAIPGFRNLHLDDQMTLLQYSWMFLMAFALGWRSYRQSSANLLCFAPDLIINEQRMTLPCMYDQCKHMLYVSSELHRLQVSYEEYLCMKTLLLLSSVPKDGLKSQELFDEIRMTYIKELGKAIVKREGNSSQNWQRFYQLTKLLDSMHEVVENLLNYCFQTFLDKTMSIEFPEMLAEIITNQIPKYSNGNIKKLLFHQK
Compound,activation,Potency
OC[C@H]1O[C@@H](n2cnc3c(=S)nc[nH]c32)[C@H](O)[C@@H]1O,1.4% (inactive),–
CCCCCCC(C)(C)C(=O)O,-4.21% (inactive),–
O=C1c2ccccc2C(=O)C1(O)O,-8.63% [at 79.2 µM] (inactive),–
O=C1NC(=O)c2cc([N+](=O)[O-])ccc21,2.45% [at 79.2 µM] (inactive),–
COC(=O)CCS,-0.921% (inactive),–
CCCCC(CC)COP(=O)(O)O (stereo not given),-12.5% [at 79.2 µM] (inactive),–
CC(=O)OCCN(CCOC(C)=O)c1ccc(N=Nc2ccc([N+](=O)[O-])cc2C#N)cc1,-0.834% (inactive),–
CCC=CC#N,1.78% (inactive),–
CCN(CC)CCNC(=O)COc1ccc(OC)cc1,-0.503% (inactive),–
CCCCCC[C@@H](O)C/C=C\CCCCCCCC(=O)O,–,inactive
CCC(C)(C)OC,0.395% (inactive),–
CCCCCCCC/C=C\CCCCCCCCO,0.544% (inactive),–
C=CC(=O)[O-].C=CC(=O)[O-].[Zn+2],0.376% (inactive),–
O=C1c2ccccc2C(=O)c2c(O)c(O)cc(O)c21,-5.85% (inactive),–
Cc1ccco1,0.501% (inactive),–
Cc1ccc(OC(=O)c2ccccc2O)cc1,2.68% (inactive),–
O=Cc1c2ccccc2c(Cl)c2ccccc12,1.66% (inactive),–
CCOC(=O)/C=C/C(=O)OCC,0.0679% (inactive),–
CCOC(=O)c1ccc(C#Cc2ccc3c(c2)C(C)(C)CCS3)nc1,3.96% (inactive),–
C[C@H]1c2cccc(O)c2C(O)=C2C(=O)[C@]3(O)C(O)=C(C(N)=O)C(=O)[C@@H](N(C)C)[C@@H]3[C@@H](O)[C@@H]21,-4.76% (inactive),–

Compound,activation,Potency
CN(C)CCC=C1c2ccccc2C=Cc2ccccc21,0.678% (inactive),–
C[C@@H](CN(C)C)CN1c2ccccc2Sc2ccccc21,-1.86% [at 29.2 µM] (inactive),–
O=C(OC(=O)c1ccccc1)c1ccccc1,2.27% [at 79.2 µM] (inactive),–
CCCC(=O)C(=O)O,-0.0259% (inactive),–
O=[N+]([O-])c1cc(C2CCCCC2)c(O)c([N+](=O)[O-])c1,-9.29% (inactive),–
CCC(OCCCOC)OC(C)=O (stereo not given),-0.324% [at 79.2 µM] (inactive),–
CCCCCCCCOc1ccc(C(=O)O)cc1,-9.32% (inactive),–
c1csc(SSc2cccs2)c1,2.06% (inactive),–
CCCC(C(=O)OCCN(CC)CC)(c1ccccc1)c1ccccc1,-1.24% (inactive),–
CC1(CN2CCC(n3c(=O)[nH]c4ccccc43)CC2)OCc2ccccc2-n2cccc21 (stereo not given),-9.69% (inactive),–
CC[C@]1(O)C[C@H]2CN(CCc3c([nH]c4ccccc34)[C@@](C(=O)OC)(c3cc4c(cc3OC)N(C=O)[C@H]3[C@@](O)(C(=O)OC)[C@H](OC(C)=O)[C@]5(CC)C=CCN6CC[C@]43[C@@H]65)C2)C1,0.172% (inactive),–
CC(C)c1nc(CN(C)C(=O)N[C@H](C(=O)N[C@@H](Cc2ccccc2)C[C@H](O)[C@H](Cc2ccccc2)NC(=O)OCc2cncs2)C(C)C)cs1,–,inactive
CCc1ccccc1,-0.22% [at 79.2 µM] (inactive),–
CC1CC(C)C(=O)C1=O (stereo not given),0.644% (inactive),–
Nc1nnc(-c2ccc([N+](=O)[O-])o2)o1,2.18% (inactive),–
CC(CN(C)C)C(C)(O)Cc1ccc(Cl)cc1 (stereo not given),-3.05% (inactive),–
Cc1cc(C)c(N)cc1C,-2.23% (inactive),–
O=c1cc(-c2ccccc2)oc2cc(O)cc(O)c12,-13% (inactive),–
O=C1c2ccccc2C(=O)C1c1nc2ccccc2c(Br)c1O,-6.06% (inactive),–
COc1cc(N)c(Cl)cc1C(=O)NC1CCN(CCCOc2ccc(F)cc2)CC1OC (stereo not given),-0.93% [at 29.2 µM] (inactive),–
